In PubChem BioAssay:
Values without a mark were called inactive. Active and inactive are the calls of the source.

Assay: budding yeast growth modifiers under rapamycin – strain BY4716, OD600, 96 h, primary screen (AID 1091); note: test concentration not given here
Settings: S. cerevisiae BY4716 + rapamycin, higher = more signal, called active from +8 up or from −8 down

Going from C[C@@H]1CC[C@H]2C(=O)N3[C@@H](CC[C@@H](C)[C@@H]3c3cccc(N4CCOCC4)c3)C(=O)N2[C@H]1c1cccc(N2CCOCC2)c1 to COc1ccc(C(O)C2C=CC3C(=O)N(C)C(=O)C3N2N2CCCCC2)cc1OCc1ccccc1 (stereo unspecified), the z-score rises from 0.651 to 1.01.

Compared with O=C1c2ccccc2[C@](Cc2ccccc2I)(C(=O)O)[C@H](c2ccc(CO)cc2)N1C1CCCCC1, CC(C)NC(=O)[C@@]1(Cc2ccccc2I)c2ccccc2C(=O)N(C2CCCCC2)[C@H]1c1ccc(CO)cc1 is lower in z-score: -0.997 for the first, -1.03 for the second.

Going from COCCCNC(=O)[C@@]1(c2ccc([N+](=O)[O-])cc2)CC(=O)N(C2CCCCC2)[C@@H]1c1ccc(CO)cc1 to COc1ccc(CCNC(=O)[C@@]2(c3ccc([N+](=O)[O-])cc3)CC(=O)N(C(C)C)[C@@H]2c2ccc(CO)cc2)cc1, the z-score falls from -0.432 to -1.1.

Going from C=C(C(=O)CC[C@H](OC(=O)c1ccccc1-c1ccccc1C(=O)O)c1ccc(CO)o1)C(C)C to O=C(NCC(F)(F)F)[C@@H]1c2ccccc2C(=O)N(Cc2ccccc2Cl)[C@H]1c1ccc(CO)cc1, the z-score falls from 0.782 to 0.0061.

First: CSCC[C@@H]1NC(=O)CC=C[C@@H](C)COC(=O)[C@H](CCSC)NC(=O)CC=C[C@@H](C)COC1=O
Second: CO[C@H]1COC(=O)[C@@H](C)NC(=O)CC=C[C@@H](C)[C@H](OC)COC(=O)CC=C[C@@H]1C
The z-score of the first is higher: -1.03 for the first, -1.67 for the second.

First: CC1=C([C@H](O)CCc2ccccc2)[C@H](CO)[C@@H]2C(=O)N(Cc3ccccc3)C(=O)[C@@H]2C1
Second: Cc1ccc(S[C@]2(C(=O)NCCCN(C)C)CC(=O)N(Cc3ccccc3)[C@@H]2c2ccc(CO)cc2I)cc1
The z-score of the first is lower: -0.873 for the first, 0.768 for the second.

Compared with O=C1O[C@@H](c2ccccc2)[C@@H](c2ccccc2)N2[C@@H](c3ccccc3OCCO)[C@]3(C(=O)Nc4ccc(C#CC5=CCCCC5)cc43)[C@@H](C(=O)O)[C@H]12, NC(=O)NCC#Cc1ccc2c(c1)[C@]1(C(=O)N2)[C@H](c2ccccc2OCCO)N2[C@H](c3ccccc3)[C@H](c3ccccc3)OC(=O)[C@H]2[C@@H]1C(=O)N1CCN(c2ncccn2)CC1 is higher in z-score: 0.341 for the first, 4.25 for the second.

Compared with O=C1O[C@@H](c2ccccc2)[C@@H](c2ccccc2)N2[C@@H](c3ccc(OCCO)cc3)[C@]3(C(=O)Nc4ccc(C#CCCO)cc43)[C@@H](C(=O)N3CCN(c4ncccn4)CC3)[C@H]12, O=C1O[C@@H](c2ccccc2)[C@@H](c2ccccc2)N2[C@@H](c3ccc(O)cc3)[C@]3(C(=O)Nc4ccccc43)[C@@H](C(=O)N3CCN(c4ncccn4)CC3)[C@H]12 is lower in z-score: 3.71 for the first, 1.98 for the second.

Going from CC(=O)NCCCC[C@@H]1NC(=O)[C@@H]2C[C@H](C(=O)NCCCCCCN(C)C)[C@H](c3ccc(O)cc3)N2C1=O to CC(=O)NCCCC[C@@H]1NC(=O)[C@H]2C[C@@H](C(=O)NCCCCCCN(C)C)[C@@H](c3ccc(O)cc3)N2C1=O, the z-score falls from 0.905 to 0.613.

Compared with COc1cc([C@@H]2N[C@H](C(=O)O)Cc3c2[nH]c2ccccc32)cc(OC)c1OC, C=C[C@H](OC)[C@@H](OC(=O)Nc1ccc(SC)cc1)c1ccc(OC)c(O)c1 is higher in z-score: -0.611 for the first, -0.44 for the second.

Compared with COCCOC(=O)N1C(=O)[C@@]2(c3cc(C#CC4=CCCCC4)ccc31)[C@H](C(=O)NC[C@H](O)c1ccccc1)[C@H]1C(=O)O[C@H](c3ccccc3)[C@H](c3ccccc3)N1[C@@H]2c1ccccc1OCCO, C=CCNC(=O)[C@H]1[C@@H]2C(=O)O[C@@H](c3ccccc3)[C@@H](c3ccccc3)N2[C@@H](c2ccc(O)cc2)[C@]12C(=O)Nc1ccc(C#CCNC(N)=O)cc12 is lower in z-score: 4.71 for the first, 0.402 for the second.

First: CO[C@H]1COC(=O)CC=C[C@H](C)[C@@H](OC)COC(=O)CC=C[C@@H]1C
Second: C#CCCCON=C1C[C@@H](O)[C@@H](O)[C@@H]2[C@@H]3C(=O)N(Cc4ccc5c(c4)OCO5)C(=O)[C@@H]3CC[C@H]12
The z-score of the first is lower: -0.98 for the first, -0.257 for the second.

Going from CN(C)C(=O)[C@@]1(Cc2ccccc2N=[N+]=[N-])N=C(c2ccc(OCCCO)cc2)O[C@H]1c1ccccc1CN=[N+]=[N-] to C=CC[C@]1(C(=O)OC)N=C(c2ccc(OCCCO)cc2)O[C@H]1c1ccccc1CN=[N+]=[N-], the z-score falls from 1.62 to -0.723.

First: O=C(CS)NCCCCCNC(=O)[C@H]1C[C@H]2C(=O)N3CCC[C@H]3C(=O)N2[C@H]1c1ccc(O)cc1
Second: C[N+](C)(C)CCCC[C@@H]1NC(=O)[C@H]2C[C@@H](C(=O)NCc3ccc(F)cc3)[C@@H](c3cccc(OCCO)c3)N2C1=O
The z-score of the first is higher: 0.0236 for the first, -0.736 for the second.

Going from Cc1ccccc1C(O)C1C=CC2C(=O)N(c3ccccc3)C(=O)C2N1Nc1ccc(C#N)cc1 (stereo unspecified) to Cc1ccc([C@@H]2CC=C(C(=O)O)[C@H](c3ccccc3)N2S(=O)(=O)c2ccc(C)cc2)cc1, the z-score falls from 3.52 to -0.269.

First: CCCCCCc1nc(C2CC2)c(C)c2c1[Si](C(C)C)(C(C)C)OC2
Second: C#CCCCON=C1C[C@@H](O)[C@@H](O)[C@@H]2[C@@H]3C(=O)N(Cc4ccc5c(c4)OCO5)C(=O)[C@@H]3CC[C@@H]12
The z-score of the first is lower: -1.75 for the first, 0.271 for the second.

Compared with CCCNC(=O)[C@@H]1c2ccccc2C(=O)N(Cc2cc(F)cc(C(F)(F)F)c2)[C@H]1c1ccc(CO)cc1, COC(=O)Cn1c(C(=O)N2CCCC2)cc2c1C[C@H]1CN(C(=O)c3ccccc3)[C@@](Cc3ccccc3)(C(=O)OC)[C@@H]21 is higher in z-score: -1.36 for the first, 0.651 for the second.

With O=C(NCc1ccccc1)[C@@]1(CCS(=O)(=O)c2ccccc2)COC(c2ccc(OCCCO)cc2)=N1 the z-score was 31.5 (active).
For COC(=O)[C@@]1(Cc2ccccc2N=[N+]=[N-])N=C(c2ccc(OCCCO)cc2)O[C@H]1c1ccccc1CN=[N+]=[N-], the z-score was 28.5 (active).
